The supplement of paper PMC11732987, “Enantioselective OTUD7B fragment discovery through chemoproteomics screening and high-throughput optimisation” (Communications Chemistry, 2025)

Columns and labels:
Test in all cases: log2 ratio of Biotin-Ahx-Ub-VS probe labelling (fragment/DMSO); higher = less target engagement (more negative = stronger competition), active = hit call of the paper (q ≤ 0.05, log2 ratio ≤ -1)
Details in all cases: compound concentration: 200 uM; treatment time: 3 h
USP9X = USP9X (UniProt Q93008)
How it was run: (§1)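 In triplicate, 495 µg of HEK293T lysate per sample was incubated with fragment at 200 µM or vehicle for 3 h. Biotin-Ahx-Ub-VS was then added to 0.5 µM final for 1 h, and labelled DUBs were captured with NeutrAvidin, digested with LysC and trypsin, and measured by diaPASEF LC-MS/MS. Data are average log2 fragment/vehicle ratios by unpaired t-test from global-median-normalised Spectronaut label-free quantities, restricted to proteins with ≥2 unique peptides.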

UniProt O00487 = target: UniProt O00487
UniProt O00487, sequence (O00487 whole entry): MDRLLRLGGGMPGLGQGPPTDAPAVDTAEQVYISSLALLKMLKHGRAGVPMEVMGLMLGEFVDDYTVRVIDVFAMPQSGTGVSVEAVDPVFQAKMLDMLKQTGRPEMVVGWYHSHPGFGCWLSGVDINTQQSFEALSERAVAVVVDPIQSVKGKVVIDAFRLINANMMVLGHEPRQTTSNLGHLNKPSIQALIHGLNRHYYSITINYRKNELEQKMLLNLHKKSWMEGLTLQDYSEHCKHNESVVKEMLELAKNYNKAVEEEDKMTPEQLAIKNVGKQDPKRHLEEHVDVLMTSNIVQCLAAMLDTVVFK
How it was run: as §1

UniProt O00507 = target: UniProt O00507
UniProt O00507, sequence (O00507 whole entry): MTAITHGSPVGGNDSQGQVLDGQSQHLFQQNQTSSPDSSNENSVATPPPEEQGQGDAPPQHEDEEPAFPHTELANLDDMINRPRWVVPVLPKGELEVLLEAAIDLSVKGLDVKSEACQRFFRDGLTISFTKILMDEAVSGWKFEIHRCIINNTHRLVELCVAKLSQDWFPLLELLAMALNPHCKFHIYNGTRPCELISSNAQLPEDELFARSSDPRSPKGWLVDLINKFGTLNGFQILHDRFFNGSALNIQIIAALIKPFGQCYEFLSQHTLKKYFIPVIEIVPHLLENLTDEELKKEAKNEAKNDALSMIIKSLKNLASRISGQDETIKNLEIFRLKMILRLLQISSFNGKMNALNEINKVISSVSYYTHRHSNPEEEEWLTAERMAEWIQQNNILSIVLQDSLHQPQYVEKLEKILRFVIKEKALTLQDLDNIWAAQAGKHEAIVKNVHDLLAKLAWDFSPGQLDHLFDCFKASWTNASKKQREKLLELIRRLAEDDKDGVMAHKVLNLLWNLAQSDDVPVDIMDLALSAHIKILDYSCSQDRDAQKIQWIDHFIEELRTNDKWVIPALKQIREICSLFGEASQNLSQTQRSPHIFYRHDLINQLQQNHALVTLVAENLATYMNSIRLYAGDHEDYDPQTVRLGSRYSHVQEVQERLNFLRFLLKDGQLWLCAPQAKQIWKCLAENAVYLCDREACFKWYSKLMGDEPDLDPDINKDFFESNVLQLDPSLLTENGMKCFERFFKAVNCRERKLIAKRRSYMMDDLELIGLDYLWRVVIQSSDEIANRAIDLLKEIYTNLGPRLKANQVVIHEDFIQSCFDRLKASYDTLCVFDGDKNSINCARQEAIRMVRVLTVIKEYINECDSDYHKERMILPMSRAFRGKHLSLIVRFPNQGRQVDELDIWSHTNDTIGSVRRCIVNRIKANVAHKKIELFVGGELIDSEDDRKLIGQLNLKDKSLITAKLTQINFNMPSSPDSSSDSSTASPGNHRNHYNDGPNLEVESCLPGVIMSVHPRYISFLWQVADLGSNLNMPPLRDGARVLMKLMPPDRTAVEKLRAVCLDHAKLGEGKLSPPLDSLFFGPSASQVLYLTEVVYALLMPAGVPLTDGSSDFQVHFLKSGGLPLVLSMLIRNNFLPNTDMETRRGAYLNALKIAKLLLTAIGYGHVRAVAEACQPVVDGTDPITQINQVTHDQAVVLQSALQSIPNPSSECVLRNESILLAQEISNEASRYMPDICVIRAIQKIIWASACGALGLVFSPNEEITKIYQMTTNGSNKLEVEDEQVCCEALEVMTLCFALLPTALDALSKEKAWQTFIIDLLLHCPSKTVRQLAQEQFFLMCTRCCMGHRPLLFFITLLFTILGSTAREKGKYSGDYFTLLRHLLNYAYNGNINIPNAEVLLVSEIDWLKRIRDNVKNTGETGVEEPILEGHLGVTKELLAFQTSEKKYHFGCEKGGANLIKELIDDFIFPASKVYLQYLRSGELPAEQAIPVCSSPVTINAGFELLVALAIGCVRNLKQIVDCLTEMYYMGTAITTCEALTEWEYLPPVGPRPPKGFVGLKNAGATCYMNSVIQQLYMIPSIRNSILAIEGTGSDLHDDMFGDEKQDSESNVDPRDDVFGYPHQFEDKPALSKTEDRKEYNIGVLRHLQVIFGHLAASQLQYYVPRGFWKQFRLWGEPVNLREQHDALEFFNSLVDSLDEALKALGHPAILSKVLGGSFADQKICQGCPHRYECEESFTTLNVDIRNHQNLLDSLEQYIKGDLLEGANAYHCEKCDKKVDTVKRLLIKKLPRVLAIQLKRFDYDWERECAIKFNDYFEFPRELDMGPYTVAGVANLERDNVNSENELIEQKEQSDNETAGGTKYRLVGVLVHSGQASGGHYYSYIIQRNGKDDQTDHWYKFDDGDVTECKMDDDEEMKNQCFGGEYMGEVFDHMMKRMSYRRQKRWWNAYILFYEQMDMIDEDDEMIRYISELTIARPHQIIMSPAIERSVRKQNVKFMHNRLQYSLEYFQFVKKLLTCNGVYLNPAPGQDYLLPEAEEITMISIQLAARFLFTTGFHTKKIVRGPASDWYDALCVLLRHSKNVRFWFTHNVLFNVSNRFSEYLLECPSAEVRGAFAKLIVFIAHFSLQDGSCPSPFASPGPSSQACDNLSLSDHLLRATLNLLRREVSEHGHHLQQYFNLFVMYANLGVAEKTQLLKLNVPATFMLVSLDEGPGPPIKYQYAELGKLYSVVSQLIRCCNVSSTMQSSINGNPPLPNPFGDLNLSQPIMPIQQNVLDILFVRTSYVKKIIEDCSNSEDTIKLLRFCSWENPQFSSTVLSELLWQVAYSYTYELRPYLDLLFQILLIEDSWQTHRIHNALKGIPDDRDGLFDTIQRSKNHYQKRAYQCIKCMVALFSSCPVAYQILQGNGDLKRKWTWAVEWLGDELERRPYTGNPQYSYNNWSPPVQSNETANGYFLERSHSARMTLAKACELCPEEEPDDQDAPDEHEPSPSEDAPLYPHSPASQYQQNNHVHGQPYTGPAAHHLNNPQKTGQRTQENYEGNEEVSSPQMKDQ
How it was run: as §1

UniProt P51784 = target: UniProt P51784
UniProt P51784, sequence (P51784 whole entry): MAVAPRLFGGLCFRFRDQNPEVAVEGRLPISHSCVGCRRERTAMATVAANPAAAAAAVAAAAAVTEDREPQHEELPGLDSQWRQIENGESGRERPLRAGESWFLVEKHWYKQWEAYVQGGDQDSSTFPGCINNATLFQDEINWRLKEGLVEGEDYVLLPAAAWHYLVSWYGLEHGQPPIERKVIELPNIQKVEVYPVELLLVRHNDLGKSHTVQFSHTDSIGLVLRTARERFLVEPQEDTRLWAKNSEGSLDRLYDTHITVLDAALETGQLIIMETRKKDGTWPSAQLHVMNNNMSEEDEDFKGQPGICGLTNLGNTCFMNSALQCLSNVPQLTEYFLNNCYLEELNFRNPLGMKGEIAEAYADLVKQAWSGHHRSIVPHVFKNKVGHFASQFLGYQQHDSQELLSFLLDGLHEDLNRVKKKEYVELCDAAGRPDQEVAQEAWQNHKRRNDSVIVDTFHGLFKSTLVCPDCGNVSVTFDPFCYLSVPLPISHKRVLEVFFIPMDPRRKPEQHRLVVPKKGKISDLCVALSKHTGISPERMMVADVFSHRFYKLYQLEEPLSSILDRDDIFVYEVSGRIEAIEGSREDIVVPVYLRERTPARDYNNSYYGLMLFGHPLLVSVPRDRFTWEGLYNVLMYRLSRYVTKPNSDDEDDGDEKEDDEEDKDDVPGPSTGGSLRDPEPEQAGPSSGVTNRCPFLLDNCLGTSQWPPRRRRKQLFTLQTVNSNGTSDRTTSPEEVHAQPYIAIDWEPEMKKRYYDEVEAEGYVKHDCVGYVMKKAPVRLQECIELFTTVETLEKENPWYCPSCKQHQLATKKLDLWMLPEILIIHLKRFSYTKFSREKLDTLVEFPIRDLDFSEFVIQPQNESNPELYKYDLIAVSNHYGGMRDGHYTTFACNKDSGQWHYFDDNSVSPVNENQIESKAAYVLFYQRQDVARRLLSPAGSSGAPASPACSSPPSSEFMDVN
How it was run: as §1

UniProt Q5T2D3 = target: T1, UniProt Q5T2D3
T1 sequence (whole entry): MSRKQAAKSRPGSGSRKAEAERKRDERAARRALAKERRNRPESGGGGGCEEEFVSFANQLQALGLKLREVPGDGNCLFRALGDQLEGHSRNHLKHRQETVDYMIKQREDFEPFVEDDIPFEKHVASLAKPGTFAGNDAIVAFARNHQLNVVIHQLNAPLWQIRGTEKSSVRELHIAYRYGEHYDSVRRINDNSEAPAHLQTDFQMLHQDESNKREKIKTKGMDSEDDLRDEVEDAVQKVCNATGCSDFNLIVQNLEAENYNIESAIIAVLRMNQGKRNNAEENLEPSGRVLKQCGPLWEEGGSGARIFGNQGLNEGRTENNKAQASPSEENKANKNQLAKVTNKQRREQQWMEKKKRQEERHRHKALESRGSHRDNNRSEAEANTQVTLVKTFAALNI
How it was run: as §1

UniProt Q8TE49 = target: T2, UniProt Q8TE49
T2 sequence (whole entry): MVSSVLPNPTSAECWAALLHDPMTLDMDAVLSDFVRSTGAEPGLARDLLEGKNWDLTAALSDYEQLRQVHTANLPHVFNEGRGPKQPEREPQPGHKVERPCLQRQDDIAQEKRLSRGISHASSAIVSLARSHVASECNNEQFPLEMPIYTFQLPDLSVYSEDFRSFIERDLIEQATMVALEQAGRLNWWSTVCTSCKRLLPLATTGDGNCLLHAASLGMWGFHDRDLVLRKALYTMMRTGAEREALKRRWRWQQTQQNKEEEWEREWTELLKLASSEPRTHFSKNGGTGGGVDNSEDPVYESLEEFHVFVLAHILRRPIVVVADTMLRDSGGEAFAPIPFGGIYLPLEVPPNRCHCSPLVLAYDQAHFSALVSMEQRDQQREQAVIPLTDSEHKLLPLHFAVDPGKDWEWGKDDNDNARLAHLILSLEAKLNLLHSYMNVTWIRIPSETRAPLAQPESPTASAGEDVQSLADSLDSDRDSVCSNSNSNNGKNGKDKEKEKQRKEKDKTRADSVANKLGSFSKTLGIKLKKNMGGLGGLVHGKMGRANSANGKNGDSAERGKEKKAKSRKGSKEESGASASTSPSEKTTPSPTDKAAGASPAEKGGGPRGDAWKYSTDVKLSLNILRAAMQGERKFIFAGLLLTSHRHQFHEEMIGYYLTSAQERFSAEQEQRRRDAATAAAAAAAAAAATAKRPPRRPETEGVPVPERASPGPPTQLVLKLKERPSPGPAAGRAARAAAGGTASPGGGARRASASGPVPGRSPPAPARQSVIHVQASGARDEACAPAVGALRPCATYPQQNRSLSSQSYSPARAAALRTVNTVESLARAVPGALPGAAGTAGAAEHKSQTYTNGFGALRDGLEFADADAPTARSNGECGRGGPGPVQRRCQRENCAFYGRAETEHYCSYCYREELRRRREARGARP
How it was run: as §1

UniProt Q9P2H5 = target: T3, UniProt Q9P2H5
T3 sequence (whole entry): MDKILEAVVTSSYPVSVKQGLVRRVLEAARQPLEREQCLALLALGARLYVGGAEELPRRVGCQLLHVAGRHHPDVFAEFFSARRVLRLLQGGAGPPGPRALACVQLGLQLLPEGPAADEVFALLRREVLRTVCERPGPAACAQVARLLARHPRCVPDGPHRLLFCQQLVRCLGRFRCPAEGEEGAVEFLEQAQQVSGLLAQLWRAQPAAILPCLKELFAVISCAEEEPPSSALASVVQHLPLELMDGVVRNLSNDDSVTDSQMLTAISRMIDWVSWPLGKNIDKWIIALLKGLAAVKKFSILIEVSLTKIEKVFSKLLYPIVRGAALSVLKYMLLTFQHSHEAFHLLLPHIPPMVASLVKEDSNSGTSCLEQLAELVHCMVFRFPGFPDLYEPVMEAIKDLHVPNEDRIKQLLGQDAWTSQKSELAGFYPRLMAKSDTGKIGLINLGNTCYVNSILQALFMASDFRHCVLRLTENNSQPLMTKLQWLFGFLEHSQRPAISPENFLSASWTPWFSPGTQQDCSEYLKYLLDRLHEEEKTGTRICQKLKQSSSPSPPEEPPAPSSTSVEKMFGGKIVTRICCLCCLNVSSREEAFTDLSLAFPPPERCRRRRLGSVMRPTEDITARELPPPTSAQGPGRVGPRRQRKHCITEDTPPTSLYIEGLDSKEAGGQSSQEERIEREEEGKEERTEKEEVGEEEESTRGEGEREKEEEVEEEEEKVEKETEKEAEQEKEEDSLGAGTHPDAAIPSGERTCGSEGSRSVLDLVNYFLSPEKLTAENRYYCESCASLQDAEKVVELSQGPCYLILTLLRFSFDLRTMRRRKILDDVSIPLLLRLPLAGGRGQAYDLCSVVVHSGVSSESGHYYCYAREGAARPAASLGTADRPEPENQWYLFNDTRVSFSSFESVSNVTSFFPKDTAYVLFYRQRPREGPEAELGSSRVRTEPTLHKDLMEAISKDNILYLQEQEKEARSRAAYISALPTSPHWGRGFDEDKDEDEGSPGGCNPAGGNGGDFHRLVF
How it was run: as §1

UniProt Q9UGI0 = target: T4, UniProt Q9UGI0
T4 sequence (whole entry): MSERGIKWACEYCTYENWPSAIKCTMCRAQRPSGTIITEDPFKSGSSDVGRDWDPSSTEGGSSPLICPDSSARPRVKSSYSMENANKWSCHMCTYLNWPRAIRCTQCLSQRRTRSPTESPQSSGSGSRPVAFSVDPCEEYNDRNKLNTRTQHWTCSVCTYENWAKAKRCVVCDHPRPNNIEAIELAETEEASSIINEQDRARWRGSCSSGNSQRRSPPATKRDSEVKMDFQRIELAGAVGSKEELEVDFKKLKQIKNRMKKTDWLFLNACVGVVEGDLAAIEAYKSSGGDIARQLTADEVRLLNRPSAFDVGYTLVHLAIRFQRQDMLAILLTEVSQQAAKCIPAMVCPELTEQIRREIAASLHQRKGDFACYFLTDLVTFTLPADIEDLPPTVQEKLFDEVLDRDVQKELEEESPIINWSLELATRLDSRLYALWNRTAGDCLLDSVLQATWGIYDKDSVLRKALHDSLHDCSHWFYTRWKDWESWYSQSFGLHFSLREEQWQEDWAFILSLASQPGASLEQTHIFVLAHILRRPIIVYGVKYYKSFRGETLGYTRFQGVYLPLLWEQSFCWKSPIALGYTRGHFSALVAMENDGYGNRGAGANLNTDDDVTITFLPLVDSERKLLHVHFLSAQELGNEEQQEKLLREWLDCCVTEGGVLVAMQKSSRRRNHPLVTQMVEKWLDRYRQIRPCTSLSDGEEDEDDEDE
How it was run: as §1

YOD1 = target: T5, YOD1 (UniProt Q5VVQ6)
T5 sequence (whole entry): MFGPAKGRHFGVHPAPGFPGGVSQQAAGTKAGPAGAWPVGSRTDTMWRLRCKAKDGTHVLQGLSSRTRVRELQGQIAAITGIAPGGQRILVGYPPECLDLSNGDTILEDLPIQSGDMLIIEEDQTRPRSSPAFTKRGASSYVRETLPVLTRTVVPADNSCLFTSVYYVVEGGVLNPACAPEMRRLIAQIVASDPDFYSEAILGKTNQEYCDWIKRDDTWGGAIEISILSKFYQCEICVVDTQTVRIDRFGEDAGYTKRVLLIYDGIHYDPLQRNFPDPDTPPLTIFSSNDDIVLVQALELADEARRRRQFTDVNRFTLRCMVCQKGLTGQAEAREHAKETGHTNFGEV
How it was run: as §1

Measured: log2 ratio of Biotin-Ahx-Ub-VS probe labelling

O=C(CCl)NC1CCOc2ccccc21 (centres undefined)
active: UniProt Q8TE49 -1.79
inactive: USP9X -0.868 | UniProt O00487 0.0141 | UniProt O00507 -0.574 | UniProt P51784 -0.702 | UniProt Q5T2D3 -0.795 | UniProt Q9P2H5 -0.687 | UniProt Q9UGI0 -0.865 | YOD1 -0.774
